Screens (PubChem BioAssay)
Shn3 3UTR inh: reduces Shn3 3'UTR luciferase signal in osteoblasts; Clone20 osteoblast Shn3 3'UTR firefly luciferase, 24 h; inhibition, % at 12.5 µM; 360,000 compounds, 0.52% hits;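 active means mean inhibition of at least 75% with every replicate also reaching 75%; inconclusive means mean inhibition at least 75% but some replicate below; inactive means mean inhibition below 75%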;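 further: 0% = median of neutral control wells and 100% = pilot-screen positive control compound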
TRPM1 prom inh: reduces MITF-dependent TRPM1 promoter luciferase signal. inhibition, % at 12.5 µM. AID 488899. SK-MEL-5 TRPM1 promoter luciferase, 24 h. 330,000 compounds, 0.83% hits;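 active means mean inhibition across replicates of 60% or more, whatever share of single replicates reaches that level; inconclusive means some that reach 60%, reason not given; inactive means mean inhibition across replicates below 60%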
TROY NFkB inh: TROY signaling inhibition | Q293 LMP1-TROYcd NF-kB luciferase reporter, 4 h | inhibition, % at 10 µM | 360,000 compounds, 0.98% hits;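 active means compounds whose plate-normalised and pattern-corrected inhibition of the luciferase reporter signal at the single screening dose is 50% or more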
TWEAK-Fn14 inh: blocks TWEAK-Fn14 interaction in a reporter cell assay. TWEAK-stimulated Fn14 reporter cells, luciferase luminescence, 8 h. inhibition, % at 10 µM. 360,000 compounds, 2% hits; in the data active means inhibition above about 50%
LMP1 NFkB inh: reduces LMP1-driven NF-kappaB luciferase signal; LMP1-induced NF-kappaB luciferase reporter cells, luminescence; inhibition, % at 12.5 µM; 350,000 compounds, 0.69% hits; AID 504558; in the data active means inhibition above about 41%; inconclusive means no clear call, values can overlap the other calls;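 further: 0% = neutral control wells and 100% = reference inhibitor control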
HIF-2a block: inhibitors of HIF-2a; 786-0 RCC cells HIF-2a reporter, luciferase luminescence, overnight; inhibition, % at 18.8 µM; 360,000 compounds, 0.72% hits; AID 624352;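 active means inhibition of the luminescence signal of 40% or more relative to plate controls, in a single-dose primary screen at 18.75 µM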
* hit, by the source's call; ? = inconclusive; nt = no result shown; ! = not active in a repeat. Most compounds without a hit are left out; they make up all but 3.4% or so of the library.

SMILES	Shn3 3UTR inh	TRPM1 prom inh	TROY NFkB inh	TWEAK-Fn14 inh	LMP1 NFkB inh	HIF-2a block
C[n+]1c(-c2ccccc2)sc2ccccc21	-41.1	18.8	-3.4	-2.2	3.5	5.0
CCc1ccc(N2C(=O)NC(=O)/C(=C/c3cccn3CCOc3ccc(C)cc3)C2=O)cc1	-19.8	4.6	-94.4	0.0	2.4	3.8
COC(=O)C1=C(c2cccc(C#N)c2)C[C@@H]2CC[C@H]1N2C(=O)NC1CC1	-33.8	-7.4	0.8	0.1	-3.5	8.6
CCCC[N+]1(C)[C@@H]2CC(OC(=O)[C@H](CO)c3ccccc3)C[C@H]1[C@@H]1O[C@@H]12 (some centres undefined)	-3.6	0.9	-0.2	-24.2	-9.3	-6.7
NNC(=O)c1nc[nH]c1C(=O)Nc1ccc(Cl)cc1C(=O)c1ccccc1	-31.8	2.2	-2.4	-1.7	-10.0	17.9
Fc1ccccc1CCNCc1ccccc1	4.3	-10.6	4.9	-0.5	-1.6	-4.0
CC[C@H]1CN2CCC1C[C@@H]2[C@@H](O)c1ccnc2ccc(OC)cc12 (some centres undefined)	0.6	-5.8	2.7	8.4	-2.5	-2.0
O=C1C(Cl)=CC(=Nc2ccc(O)cc2)C=C1Cl	-12.6	15.4	15.6	14.2	-4.4	5.4
OCC[N+]12CCC(CC1)C(C(O)(c1ccccc1)c1ccccc1)C2 (centres undefined)	-21.1	10.9	54.4*	-19.6	6.2	12.4
COC(=O)C1=C(c2ccc(F)cc2F)C[C@@H]2CC[C@H]1N2C(=O)N1CCC(O)CC1	10.1	-3.5	-18.6	17.0	-3.1	18.1
O=C(NN=Cc1ccc(N(CCCl)CCCl)cc1Cl)c1cccnc1	6.4	1.8	18.9	-6.7	78.4*	-12.8
Fc1ccc(CNCCc2ccccc2F)cc1	1.6	-3.0	70.4*	29.7	-12.3	2.5
CC(C)c1ccc(-n2c(O)c(C=NCCN3CCNCC3)c(=O)[nH]c2=S)cc1	-3.6	-8.1	9.1	2.6	-1.9	-19.9
COC(=O)C1=Nc2ccccc2/C1=C\c1c(O)n(-c2ccc(OC)cc2)c(=O)[nH]c1=O	-0.4	17.5	34.7	64.6*	3.5	1.3
CCOP(=O)(CCP(=O)(OCC)OCC)OCC.C[CH2][Sn]([Cl])([Cl])[CH2]C	47.6	85.3*	41.4	57.9*	-2.2	-18.2
c1ccc(C2(N3CCCCC3)CCCCC2)cc1	7.0	-3.2	6.2	-1.9	-3.1	-2.7
COc1ccc(-n2c(/C=C/c3ccc(O)cc3)nc3ccccc3c2=O)cc1	18.5	4.4	10.6	19.2	0.2	-42.5
COc1ccc(Cn2c(N)c(C(=O)NCc3ccco3)c3nc4ccccc4nc32)cc1	4.8	-6.2	69.1*	43.1	-16.1	1.5
CN(C)c1ccc(/C=C/c2cc[n+](C)c3ccccc23)cc1	81.4	82.0*	47.5	52.9*!	42.5*!	-10.6
COC(=O)C1=Nc2ccccc2/C1=C\c1c(O)n(-c2ccc(Br)cc2)c(=O)[nH]c1=O	-3.9	5.9	-2.4	58.6*	1.6	23.2
O=C(O)c1cc[c]([Hg][Cl])cc1	-3.7	1.0	-6.0	64.6*	0.1	3.9
CCCCNC(=O)c1c(N)n(Cc2ccc3c(c2)OCO3)c2nc3ccccc3nc12	17.8	11.9	59.5*	51.2*	-5.1	1.5
CCC(C)C(NC(=O)CCCNC(=O)CCC(=O)OC1O[C@H]2OC3(C)CC[C@H]4[C@H](C)CCC(C1C)C24OO3)C(=O)O (some centres undefined)	86.6*	42.8	0.6	44.8	-54.8	-2.0
CCOC(=O)Cn1cc([N+](=O)[O-])nc1[N+](=O)[O-]	-23.7	64.8*	-2.4	12.3	3.6	-6.9
COc1ccc(CN2Cc3cc(-c4ccc(OC)cc4)ccc3-n3nncc3C2)cc1	-10.0	nt	-30.6	-11.0	nt	-138.0
SMILES	Shn3 3UTR inh	TRPM1 prom inh	TROY NFkB inh	TWEAK-Fn14 inh	LMP1 NFkB inh	HIF-2a block
CCN1C[C@]2(CO)CC[C@H](OC)[C@@]34C5C[C@H]6[C@H](OC)C5[C@](O)(C[C@H]6OC)[C@@H](C(OC)C23)[C@@H]14 (some centres undefined)	4.0	-0.8	-3.8	2.9	-3.3	9.8
CCC(=O)N1CC(=O)Nc2ccc(F)cc2C1c1ccc(F)cc1 (centres undefined)	0.0	5.2	-15.8	-0.9	-0.9	14.9
COC(=O)C1=COC(C)C2CN3CCc4c([nH]c5cc(OC)ccc45)C3CC12 (centres undefined)	24.6	nt	13.3	18.6	nt	13.8
COC(=O)C1=C(c2ccc(OCc3ccccc3)cc2)C[C@@H]2CC[C@H]1N2C	4.0	nt	56.9*	31.4	-5.3	-3.3
O=Cc1cn(Cc2ccccc2F)c2ccccc12	54.9	5.7	30.1	37.2	2.7	11.5
CCOc1ccc(-c2cc(C)[n+](CCc3ccc(OC)c(OC)c3)c(-c3ccc(OCC)cc3)c2)cc1	19.2	97.3*	53.0*	6.6	10.5	-10.0
CCN(CC)c1ccc(/C=C/[N+](=O)[O-])cc1	16.4	15.7	-5.3	-6.2	2.6	-2.7
O=c1c2ccccc2nc(-c2cccs2)n1-c1ccccc1	5.8	2.4	-5.2	-3.9	2.3	10.6
CN1[C@@H]2CC[C@H]1CC(OC(=O)C1C=Nc3ccccc31)C2 (some centres undefined)	-14.5	-4.0	1.2	3.1	81.9*	8.3
CC[C@H]1CN2CCC1C[C@H]2[C@H](O)c1ccnc2ccc(OC)cc12 (some centres undefined)	-3.6	16.8	-6.0	-10.8	69.0*	-0.4
COC(=O)C1=C(c2ccc(C(C)=O)cc2)C[C@@H]2CC[C@H]1N2C(=O)NCc1ccc2c(c1)OCO2	-13.6	0.6	8.4	3.7	5.5	-0.2
CC(C)(C)C(=O)Nc1ccc(S(=O)(=O)N2CC3CC(C2)c2cccc(=O)n2C3)cc1 (centres undefined)	-3.0	-9.3	7.1	-3.0	2.0	7.7
Cc1cc(C)cc(N2C(=O)NC(=O)/C(=C\c3cccn3-c3ccc(Cl)cc3)C2=O)c1	29.8	50.8	52.9*	103.0*	3.6	15.0
CC(=O)OC1CC(OC2C(O)CC(OC3C(O)CC(OC4CCC5(C)C(CCC6C5CCC5(C)C(C7=CC(=O)OC7)CCC65O)C4)OC3C)OC2C)OC(C)C1OC1OC(CO)C(O)C(O)C1O (centres undefined)	1.1	80.0*	42.5	80.5*	76.0*	81.6*
Oc1c(Cl)c(Cl)c(Cl)c(Cl)c1Cl	23.6	-2.2	63.6*	5.2	-8.4	-10.6
CCOC(=O)[C@]12Cc3cc(C)ccc3[C@H]1N(CCC(=O)OC)C(=O)c1cc(OC)ccc12	nt	nt	36.5	1.3	nt	23.4
CC(=O)OC1CC[C@]2(C#N)[C@H]3CC[C@]4(C)[C@H](C5C=CC(=O)O5)CCC4(O)C3CCC2(O)C1 (some centres undefined)	-14.4	34.3	14.9	19.7	-26.2	4.3
